Source: PubChem
KB-3-1 cytotox = KB-3-1 parental cell cytotoxicity. Potency, µM (top dose mostly 46.1 µM), hits mostly cytotoxic. 400,000 tested, 1.4% active. KB-3-1 viability, CellTiter-Glo ATP luminescence, 72 h; note: potency is the fitted concentration of half-maximal effect; nearly all actives have a fitted effect of over 60% in size
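Parental KB-3-1 adenocarcinoma cells in phenol-red-free DMEM with 10% FBS were pin-treated with compounds at several concentrations, incubated 72 h at 37 °C, and viability read by CellTiter-Glo luminescence; concentration-effect curves were fitted after normalization.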
IL-1B inflam inh = inhibitors of inflammasome signaling (IL-1 beta secretion). THP-1 LPS/ATP IL-1B secretion, AlphaLISA, 16 h; stronger effect = lower value. activity change, % at 57.5 µM. 360,000 tested, 4.7% active. AID 743279; in the data active = activity change below about -50%; inconclusive = mostly about -30% to -49%
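THP-1 cells pretreated 1 hr with compounds (up to 57.5 uM final), then stimulated with LPS (250 ng/mL final) plus ATP (1.25 mM final); secreted IL-1B measured by AlphaLISA after 16 hr, decreased signal indicating inhibition.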
KB-V1 MDR tox = KB-V1 MDR subline cytotoxicity | 400,000 tested, 3.4% active | KB-V1 MDR cells viability, CellTiter-Glo, 72 h | AID 1347076 | Potency, µM (top dose mostly 46.1 µM), hits mostly cytotoxic; note: potency is the fitted concentration of half-maximal effect; nearly all actives have a fitted effect of over 60% in size
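Cytotoxicity toward P-gp-expressing KB-V1 cells was determined as loss of CellTiter-Glo luminescence after 72 h at 37 degrees C. Compounds were tested in quantitative HTS format across a concentration range, with curves fitted to normalized data.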
HT1080NT lethal = kills 2HG-producing HT-1080-NT fibrosarcoma cells; HT-1080-NT fibrosarcoma viability, CellTiter-Glo ATP luminescence, 48 h; Potency, µM (titrated, usually from 46.1 µM), for inactives: at the highest dose activity, negative = less viability, hits mostly cytotoxic; 360,000 tested, 1.6% active; AID 686970;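 note: NT is the 2HG producing partner of a matched IDH1 knockdown line; potency is the fitted concentration of half-maximal effect; 0% = DMSO-treated cells and -100% = media-only wells without cells; nearly all actives have a fitted effect of over 55% in size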
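HT-1080-NT fibrosarcoma cells (2HG-overproducing), 750 cells/well in RPMI with 5% FBS, dosed after 2 h and incubated 48 h at 37C. CellTiter-Glo luminescence normalized to DMSO and no-cell wells; concentration-response curves fitted and classed.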
HT1080 IDH1KD tx = kills HT-1080 cells with IDH1 knockdown; HT-1080 IDH1 knockdown viability, ATP luminescence, 48 h; Potency, µM (top dose mostly 46.1 µM), for inactives: top-dose activity, negative = toxicity, most hits filed as cytotoxic; 360,000 tested, 2% active; AID 686971;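 note: potency is the fitted concentration of half-maximal effect; 0% = DMSO wells and -100% = cell-free medium wells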
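In this qHTS, HT-1080 cells depleted of IDH1 are exposed for 48 h at 37 °C to compound titrations. Toxicity is scored from CellTiter-Glo luminescence, with DMSO as full viability and medium alone as none.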
* hit, by the source's call; i = inactive; ? = inconclusive; · = not tested or not shown; ! = not confirmed by another sample. Hits are enriched below; roughly 8.8% of the tested compounds scored in any of these assays. Unless noted, calls come from the whole dose curve; as a rule, active = well fitted curve in the direction sought with a large enough effect; inconclusive = small, poorly fitted or top-dose-only effect, or another doubt; inactive = no such curve, though single readings can be large; an effect the other way counts as inactive or inconclusive. Unless noted, % is set by controls: 0 for no effect and ±100 for the full control effect.

SMILES	KB-3-1 cytotox	IL-1B inflam inh	KB-V1 MDR tox	HT1080NT lethal	HT1080 IDH1KD tx
COc1ccccc1NC(=O)CSc1nc2ccccc2n1C(C)=O	i	-6	16µM*	19%	1%
O=C(CSc1nnnn1Cc1ccccc1)NC1CCCCC1	i	43	i	2%	0%
COCCNC(=O)Cn1cc(/C=N/NC(=O)c2ccc(Oc3ccc(O)cc3)cc2)c2ccccc21	i	-70*	i	-5%	-21%
CC(=O)NCCNC(=O)c1ccc(Cn2c(=O)[nH]c3ccsc3c2=O)cc1	i	29	i	3%	4%
O=C(C1CCCN(Cc2cccc(Cl)c2)C1)N1CCCCC1 (configuration not stated)	i	6	i	-17%	-9%
Cc1cc(NC(=O)COC(=O)c2ccc(OC(F)(F)F)cc2)no1	i	7	i	10%	11%
CCCCOc1ccc(S(=O)(=O)N2CCN(C)CC2)cc1	i	-19	i	1%	15%
N=c1n(CC(=O)c2ccc([N+](=O)[O-])cc2)c2ccccc2n1Cc1ccccc1Cl	?	-60*	?	-1%	-9%
COc1cc2c(cc1OC)CN(C(=O)c1cc3ccccc3oc1=O)CC2	?	12	4.6µM*	?	16µM*
CCOC(=O)N1CCN(S(=O)(=O)c2ccc(OCC)c3ccccc23)CC1	?	-80*	?	-7%	?
C[C@H]1CN([C@@H](C)CO)C(=O)Cc2cc(NS(=O)(=O)c3cn(C)cn3)ccc2O[C@@H]1CN(C)C(=O)Nc1ccc(F)cc1	i	4	?	25%	-3%
CCc1ccccc1NC(=O)CN(C)C(=O)Cn1ncc(Cl)c(Cl)c1=O	?	-108*	?	?	?
COc1ccc(N2CCN(C(=O)c3cc4cc(Cl)ccc4[nH]3)CC2)cc1	i	22	i	1%	3%
CCOP(=O)(OCC)c1nc(-c2ccccc2Cl)oc1N1CCOCC1	i	6	?	?	13%
C(=N\Nc1ccc2nncn2n1)/c1ccco1	i	35	i	3%	-2%
Cc1ccc2[nH]c(=O)c(CN(CCCN(C)C)C(=O)Nc3ccc(Cl)cc3)cc2c1	?	-54*	i	4%	2%
CC(=O)Nc1ccc(-c2ccnc3c2CC(C)(C(=O)Nc2ccc4c(c2)OCO4)O3)cc1 (configuration not stated)	18µM*	-51*	i	?	?
O=C(C(Br)=Cc1ccccc1)c1ccccc1	·	-110*	·	5.8µM*	?
C[C@H]1CN([C@@H](C)CO)C(=O)Cc2cc(NC(=O)C3CC3)ccc2O[C@H]1CN(C)Cc1ccc(Oc2ccccc2)cc1	i	-72*	i	?	-22%
Cc1ccc(-c2nc3ccccc3c(=O)n2NC(=O)COc2ccccc2)cc1	i	-4	?	?	9%
Cc1cc(-c2ccc(S(=O)(=O)N(C)Cc3ccccc3)cc2)on1	i	18	i	8%	-3%
Cc1ccc(-c2ccc(/C=N/O)o2)cc1[N+](=O)[O-]	i	?	i	15%	9%
Cc1cc(C)nc(N2CCCC(C(=O)Nc3ccc4c(c3)OCO4)C2)n1 (configuration not stated)	i	20	23µM*	2%	0%
Cc1ccc(S(=O)(=O)NCc2ccccc2)cc1C(=O)N1CCCCCCC1	i	0	9.2µM*	3%	-6%
O=C(NCc1ccccc1)C(c1cccnc1)N(Cc1ccco1)C(=O)c1ccccn1 (configuration not stated)	i	-1	i	1%	-1%
CCN(CC)c1ccc(NC(=O)c2ccccc2)cc1S(=O)(=O)Nc1ccccc1OC	i	-26	15µM*	-2%	-20%
CCCN(C(=O)c1c(C)oc2ncnc(N3CCOCC3)c12)c1ccc(Cl)c(Cl)c1	i	·	i	·	·
N#C/C(=C\c1c[nH]c2ccccc12)C(=O)NCC1CCCO1 (configuration not stated)	i	-14	i	11%	15%
